RecA intein inh = Mtb RecA intein splicing inhibition. 290,000 compounds, 0.75% hits. inhibition, % (no concentration beside the values). cell-free RecA intein splicing, fluorescence. P9WHJ3; in the data active = inhibition above about 30%
Rv3671c protease = Rv3671c (M. tuberculosis) protease inhibition. 320,000 compounds, 0.048% hits. inhibition, % at 5.96 µM. P9WHR9; in the data active = inhibition above about 38%;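 note: extracellular domain of Rv3671c used as enzyme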
GDH-TPI counter = inhibits GDH-TPI coupling enzymes, artifact for Mtb FBA screen | GDH-TPI coupled enzyme counterscreen, NADH absorbance | inhibition, % at 4.8 µM | 360,000 compounds, 1.2% hits | AID 588335; in the data active = inhibition above about 30%
Mtb bLac sens = beta-lactam sensitization of Mtb H37Rv. M. tuberculosis H37Rv growth with meropenem, percent inhibition. inhibition, % at 25 µM. 330,000 compounds, 0.27% hits. AID 434955; call rule not given here;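 note: growth measured after seven days incubation then overnight dye step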
UGM FP inh = Mtb UDP-galactopyranose mutase inhibition | inhibition, % at 10 µM | AID 504406 | 320,000 compounds, 0.06% hits | P9WIQ1 | purified UGM, fluorescence polarization probe displacement; in the data active = inhibition above about 10%, passing the limit was not always enough
Mtb FBA inh = inhibits M. tuberculosis FBA enzyme; P9WQA3; purified M. tuberculosis FBA, fluorescence read-out; inhibition, % at 1 µM; 360,000 compounds, 2.3% hits; AID 588726; in the data active = inhibition above about 27%
Target sequence (P9WQA3 whole entry, looked up): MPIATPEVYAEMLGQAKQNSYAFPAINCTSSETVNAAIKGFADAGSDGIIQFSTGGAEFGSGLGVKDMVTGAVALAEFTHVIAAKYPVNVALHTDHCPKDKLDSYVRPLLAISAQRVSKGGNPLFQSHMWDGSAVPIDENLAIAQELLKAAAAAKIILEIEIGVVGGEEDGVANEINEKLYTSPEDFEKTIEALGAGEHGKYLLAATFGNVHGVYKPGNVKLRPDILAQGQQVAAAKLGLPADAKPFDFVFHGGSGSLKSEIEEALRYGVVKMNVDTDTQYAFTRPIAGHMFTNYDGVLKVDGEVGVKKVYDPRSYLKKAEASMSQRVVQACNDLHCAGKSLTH
A number is an active result; 0 = inactive; - = no result shown; + = active, no number. Rows were chosen to be rich in hits. Some 4% of all compounds tested hit in one or more screens of this group.

SMILES	RecA intein inh	Rv3671c protease	GDH-TPI counter	Mtb bLac sens	UGM FP inh	Mtb FBA inh
CCCCn1c(N)c(N(CC(C)C)C(=O)c2cc3c(s2)CCC3)c(=O)[nH]c1=O	0	0	0	0	-	0
COC(=O)C(C)Sc1ncnc2c1nnn2-c1ccc(F)cc1 (centres undefined)	53	0	0	0	0	0
CC(/C=C/C=C/c1ccccc1)=N/NC(=O)CNc1ccc(C)cc1	0	0	33	0	0	0
COc1ccc(-c2cc(=O)oc3cc(OCC(=O)NCC(O)c4ccccc4)ccc23)cc1 (centres undefined)	0	0	0	0	0	0
COc1ccc(N2C(=O)CC(Cc3ccccc3OC)C2=O)cc1 (centres undefined)	0	0	0	0	0	0
O=C(O)c1cc(-c2cccc(Cl)c2)nc2nc(N3CCCCC3)sc12	0	0	0	0	0	+
CCOC(=O)N1CCN(C(=O)COC(=O)c2cccc(C)c2[N+](=O)[O-])CC1	-	0	0	0	-	0
N=c1c(C(=O)NCC2CCCO2)cc2c(=O)n3ccccc3nc2n1Cc1cccnc1 (centres undefined)	0	0	0	0	0	+
CSc1nc(-c2ccco2)nn1C(=O)c1cccs1	32	0	0	0	0	0
CCOc1cc(/C=C2\CCCc3c2nc2ccccc2c3C(=O)O)ccc1OC	0	0	0	0	44	0
O=C(O)c1ccccc1NN=Cc1ccccc1	-	-	35.8	-	-	0
CC1=CC(=C(C#N)C#N)C=C(C)N1CCN1CCNCC1	0	0	31	0	0	0
NC(=O)N\N=C/C=C/C=C/c1ccc(F)cc1	0	0	53	0	0	0
CCOC(=O)c1ccc(NS(=O)(=O)c2c(C)nc3sccn3c2=O)cc1	0	0	35	0	0	0
COc1cccc(-c2c3c([nH]c(=O)c2C#N)CCc2cc(OC)ccc2-3)c1	0	0	-	0	0	-
COP(=O)(OC)c1nc(-c2cccc3ccccc23)oc1NCCc1ccccc1	0	0	0	0	0	+
O=C1OC(c2ccccc2)=N/C1=C\N1CCCCC1	0	0	41.4	0	0	0
CC(C)c1ccc2oc(-c3ccc(NC(=O)c4ncn[nH]4)cc3)nc2c1	0	0	-	0	0	-
CCOC(=O)c1ccc(NC(=O)CCNc2c(N3CCCC3)c(=O)c2=O)cc1	0	0	0	0	0	0
CC(C)(C)c1ccc(-c2ncccc2O)cc1	0	0	0	0	0	169.5
CCc1ccccc1NC(=S)NCCSc1ccc(Cl)cc1	0	0	0	0	0	0
CCOc1ccc(CNC(=O)CCCC(=O)n2ncc3cc(C)ccc32)cc1	0	0	0	0	0	0
O=c1cc(-c2ccc(O)c(O)c2)oc2cc(O)cc(O)c12	0	0	0	0	0	0
S=c1nc(-c2ccccc2)n(CCCn2ccnc2)c2c1CCCC2	0	0	40.9	0	0	0
CN(C)C(=O)COc1ccc2ccc(=O)oc2c1	0	0	0	0	0	0
SMILES	RecA intein inh	Rv3671c protease	GDH-TPI counter	Mtb bLac sens	UGM FP inh	Mtb FBA inh
O=[N+]([O-])c1ccc2[nH]c(O)c(N=NC(=S)NCC3CCCO3)c2c1 (centres undefined)	0	0	0	0	-	0
O=C(/C=C/c1ccc2c(c1)OCCCO2)c1ccc2ccccc2c1O	0	0	0	0	0	0
Cc1ccc(-n2nc3c(=O)n(CCCC(=O)NCc4cccc(Cl)c4)nc(C)c3c2C)cc1	0	0	0	0	0	0
COc1ccc(Cc2c(C3CCCCC3)nc3c4ccccc4ccn23)c(C)c1	-	-	-	-	-	0
CCc1cc(=O)oc2cc(C)cc(OCC(=O)N3CCC(C(=O)NC(C)C)(c4ccccc4)CC3)c12	0	0	0	0	0	66
COc1ccccc1NC(=O)C1=C(C)N(c2ccccc2)C(=S)NC1c1cccc(C(F)(F)F)c1 (centres undefined)	0	0	0	0	0	0
CC(=O)N1CCOc2ccc(S(=O)(=O)N3CCCC(C)C3)cc21 (centres undefined)	0	0	0	0	0	0
CCc1cc(=O)oc2c3c(cc(OCC(=O)Nc4cccnc4)c12)OC(C)(C)CC3	0	0	0	0	0	34
COc1ccc(-c2oc3ccc(-c4ccc5c(c4)OCO5)cc3c2C#CC2(O)CCCCC2)cc1	0	0	54	0	0	45
COc1cccc(/C=C2\SC(N3CCC(C)CC3)=NC2=O)c1OC	0	0	0	0	0	0
O=C(Nc1ccc(F)cc1)N1CCCN(c2ccc(C(F)(F)F)cn2)CC1	0	0	0	0	0	0
Cc1ccc(CN2C(=O)c3ccccc3C2C(=O)NCC2CCCO2)cc1 (centres undefined)	0	0	0	0	0	0
CCOc1ccc(/C=N/Nc2nc(=O)[nH]nc2C)cc1OC	0	0	33	0	0	0
COc1cc(OC)cc(-c2c(C#Cc3ccsc3)c3cc(-c4ccc(OC)c(OC)c4)ccc3n2C)c1	-	0	44.0	0	0	0
CCOc1ccc(CN(C)C(=O)CCl)cc1	55.1	0	0	0	0	0
COc1cc(/C=N/NC(=O)C(Cc2c[nH]c3ccccc23)NC(=O)OCC(C)C)cc([N+](=O)[O-])c1O (centres undefined)	0	0	33	0	0	0
CCc1ccc(/C=C/C(=O)C2C(=O)c3ccccc3C2=O)cc1	33	0	39	0	0	0
Cc1cc(/C=C2/NC(=O)NC2=O)c(C)n1-c1ccc(N2CCOCC2)cc1	0	0	34	0	0	0
CN(C)CC(C)(C)CN=Cc1c(O)[nH]c2ccccc12	0	0	35	0	0	0
CC(=C/C(=O)O)/C=C/c1cccs1	0	0	0	0	0	0
O=C(COc1ccc2oc(-c3ccco3)cc(=O)c2c1)N1CCCCC1	0	0	51	0	0	157
COc1cc(/C=C(\C#N)C(=O)NC2CCCCC2C)ccc1OS(=O)(=O)c1ccc(C)cc1 (centres undefined)	56	0	0	0	0	0
Cc1nc(-c2cnn(-c3ccccc3)c2)c2cc(C)oc2n1	0	0	0	0	0	119
COc1ccccc1C(=O)CC(=O)c1ccccc1	0	0	0	0	0	0
COc1cc(OC)cc(-c2c(C#Cc3ccsc3)c3cc(-c4ccc(OC)nc4)ccc3n2C)c1	-	0	44.2	0	0	0
O=c1/c(=C\c2ccc(F)cc2)sc2n1CCCN=2	-	0	32.7	0	0	0
Cc1oc(-c2cccs2)nc1CS(=O)CC(=O)NCCCN1CC(C)CC(C)C1 (centres undefined)	0	0	0	0	0	0
O=C1N=C(N2CCCC2)S/C1=C\c1ccccc1	0	0	54	0	0	0
COc1ccc(-c2cn3cccnc3n2)cc1F	0	0	0	0	0	+
COc1cc(-c2ccc3oc(-c4cccc(C)c4)c(C#CC4(O)CCCCC4)c3c2)cc(OC)c1OC	-	0	35	0	0	117

Screening data as filed in PubChem BioAssay.
